The target of experiment [1] is T1, ETS1 (UniProt P14921).
T1 sequence: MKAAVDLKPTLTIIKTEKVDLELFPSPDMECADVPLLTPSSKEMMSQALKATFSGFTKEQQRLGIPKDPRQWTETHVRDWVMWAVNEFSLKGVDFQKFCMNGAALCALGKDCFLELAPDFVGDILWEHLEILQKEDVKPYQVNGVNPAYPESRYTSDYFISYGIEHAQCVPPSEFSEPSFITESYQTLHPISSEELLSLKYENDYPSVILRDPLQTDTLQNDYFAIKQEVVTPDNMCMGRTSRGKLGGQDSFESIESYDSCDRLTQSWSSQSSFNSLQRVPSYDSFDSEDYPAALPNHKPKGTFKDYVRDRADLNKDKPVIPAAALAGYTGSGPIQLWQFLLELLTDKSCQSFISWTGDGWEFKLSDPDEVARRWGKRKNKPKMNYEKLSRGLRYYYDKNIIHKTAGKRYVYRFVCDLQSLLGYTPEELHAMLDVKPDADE
As to the kind of experiment: ETS1 binding intensity (PBM fluorescence), ETS1 alone (arbitrary fluorescence units); higher = stronger binding. The note with it: ETS1 concentration 1 nM; RUNX1 concentration 0 nM.

Experiment [2] deals with RUNX1 (UniProt Q01196). As to the kind of experiment: RUNX1 binding intensity (PBM fluorescence), RUNX1 alone (arbitrary fluorescence units); higher = stronger binding. The note with it: RUNX1 concentration 2 nM; ETS1 concentration 0 nM. How it is done: (§1)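 Cooperative gcPBM on 36-bp genomic probes with neighbouring ETS1 and RUNX1 sites. Recombinant human RUNX1 (2 nM) was incubated alone or with ETS1 (25 nM) and detected with anti-RUNX1 antibody plus Alexa488 secondary. Values are medians over 4 replicate spots; the RUNX1+ETS1 data were normalised to the RUNX1-only data. The probes sit in constant array flanks that are not printed.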
Sequence of RUNX1 (Q01196 whole entry): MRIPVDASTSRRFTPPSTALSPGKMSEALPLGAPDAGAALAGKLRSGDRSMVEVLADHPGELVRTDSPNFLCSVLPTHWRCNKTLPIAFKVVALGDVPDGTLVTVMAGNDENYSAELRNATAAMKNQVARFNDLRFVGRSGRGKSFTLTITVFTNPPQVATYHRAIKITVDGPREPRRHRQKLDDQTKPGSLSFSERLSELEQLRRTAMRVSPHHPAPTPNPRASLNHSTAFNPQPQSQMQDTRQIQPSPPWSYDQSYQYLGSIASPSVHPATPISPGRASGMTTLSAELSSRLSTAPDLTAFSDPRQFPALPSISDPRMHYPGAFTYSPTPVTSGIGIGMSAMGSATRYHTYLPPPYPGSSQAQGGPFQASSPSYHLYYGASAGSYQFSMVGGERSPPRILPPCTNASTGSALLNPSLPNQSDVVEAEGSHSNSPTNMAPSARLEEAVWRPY

The target in experiment [3] is T1, ETS1. As to the kind of experiment: ETS1 binding intensity (PBM fluorescence) in presence of RUNX1, normalised to ETS1-only experiment (arbitrary fluorescence units); higher = stronger binding. The note with it: ETS1 concentration 1 nM; RUNX1 concentration 25 nM.
The target of experiment [4] is RUNX1 (UniProt Q01196). Description: RUNX1 binding intensity (PBM fluorescence) in presence of ETS1, normalised to RUNX1-only experiment (arbitrary fluorescence units); higher = stronger binding. To be noted: RUNX1 concentration 2 nM; ETS1 concentration 25 nM. On the procedure:
as §1
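For RUNX1 binding intensity (PBM fluorescence) in presence of ETS1, normalised to RUNX1-only experiment in this document: Full-length recombinant human ETS1 or RUNX1 bound to double-stranded 36-bp genomic probes on microarrays, detected by protein-specific primary antibody and Alexa488 secondary, spot fluorescence as median of four replicate spots.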
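For RUNX1 binding intensity (PBM fluorescence), RUNX1 alone in this document: Full-length recombinant human RUNX1 bound to double-stranded 36-bp genomic probes on a high-density microarray, scored as Alexa488 fluorescence per spot via anti-RUNX1 antibody, median of four replicate spots.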

As for TCCCGGCGTTCTTCCGCTGGCTCAGCCGCAAGTACC, the ETS1 binding intensity with ETS1 [1] stood at 573; in the experiment with ETS1 [3] it was 822. In addition, the RUNX1 binding intensity with RUNX1 [2] was 818; with RUNX1 [4] it was 1170.

Consider TGGAAGGCCGGAAAAGGTTTACCACCACACTCCGGT, for which the values for the ETS1 binding intensity with ETS1 [1] and in the experiment with ETS1 [3] were 1850 and 3690, respectively. Besides, the RUNX1 binding intensity was 791 with RUNX1 [2] and 1320 with RUNX1 [4].

For the sequence GGGGCTGTGCTTCCGGCTGTTTGTGCGGTTTTGTGC, the ETS1 binding intensity in the experiment with ETS1 [1] amounted to 1650; in the experiment with ETS1 [3] it was 6750. Moreover, the RUNX1 binding intensity came to 1520 with RUNX1 [2] and 4340 in the experiment with RUNX1 [4].

As for TCCCGGGGAGGAAGTGGCGAGAATGCGGGGGTGGGC, the ETS1 binding intensity with ETS1 [1] was 1340; in the experiment with ETS1 [3] it was 1440. In addition, the RUNX1 binding intensity worked out at 906 with RUNX1 [2] and 1120 with RUNX1 [4].

On to AGACCCGGAAGAACTTGTCCCAGTGTTGACCACACC, for which the values for the ETS1 binding intensity with ETS1 [1] and in the experiment with ETS1 [3] were 505 and 1100, respectively. Also, the RUNX1 binding intensity in the experiment with RUNX1 [2] was 870; with RUNX1 [4], 938.

On to CAGGCTGCTTCCGGCGCGCGGCAGAGCGGTCAGAGC, for which the ETS1 binding intensity with ETS1 [1] is 990; with ETS1 [3], 1160. Further, the RUNX1 binding intensity in the experiment with RUNX1 [2] amounted to 714; in the experiment with RUNX1 [4], 1700.

As for TATTCATGACATCCTGTCGGGCTTGTGGGCTGCGTA, the ETS1 binding intensity turned out to be 1020 with ETS1 [1] and 1590 with ETS1 [3]. The RUNX1 binding intensity with RUNX1 [2] stood at 704; in the experiment with RUNX1 [4], 1430.

Consider ACCCCAAGCCCAGGATGTGGTTTGGCCACTATTGAG, for which the ETS1 binding intensity in the experiment with ETS1 [1] was 727; with ETS1 [3], 4450. Moreover, the RUNX1 binding intensity came out at 859 with RUNX1 [2] and 2030 in the experiment with RUNX1 [4].

Regarding AAGGCGGTACTTCCTCCAGCATTTGCCGCAAGTTAT, the ETS1 binding intensity amounted to 417 with ETS1 [1] and 535 in the experiment with ETS1 [3]. Further, the RUNX1 binding intensity with RUNX1 [2] came to 768; in the experiment with RUNX1 [4], 1250.

As for GGAACAGGAAGCGGCAGAAATAGCAGCCACCGCGGC, the ETS1 binding intensity with ETS1 [1] worked out at 960; in the experiment with ETS1 [3], 1540. Moreover, the RUNX1 binding intensity was found to be 819 with RUNX1 [2] and 1310 with RUNX1 [4].

For GGGCTATTGTTTCCTCCCCCATGTGACCACAGCCTC, the ETS1 binding intensity was 418 with ETS1 [1] and 776 with ETS1 [3]. In addition, the RUNX1 binding intensity with RUNX1 [2] worked out at 994; with RUNX1 [4], 1290.

On to ACCCACCCGGAAGTCCTCCTGGCCCACAAGCTCCGC, for which the ETS1 binding intensity with ETS1 [1] turned out to be 2360; with ETS1 [3] it was 2270. For the same sequence, the RUNX1 binding intensity is 992 in the experiment with RUNX1 [2] and 1630 in the experiment with RUNX1 [4].

In the case of CATGGGACCCGGAAGTGTGTGGTAAAGCGCCGGGGC, the ETS1 binding intensity with ETS1 [1] came to 3590; with ETS1 [3], 9470. The results for the RUNX1 binding intensity with RUNX1 [2] and in the experiment with RUNX1 [4] were 896 and 2350, respectively.

For the sequence GGTGGCCGCCGGAAGTGTGACCGCGGGAGGGGAGTG, the ETS1 binding intensity was found to be 7650 with ETS1 [1] and 25500 with ETS1 [3]. In addition, the RUNX1 binding intensity in the experiment with RUNX1 [2] stood at 743; in the experiment with RUNX1 [4], 2690.

For the origin of these results see the supplement of paper PMC10681739.
